Reference: PubChem BioAssay (NCI)
Compounds without any hit were thinned out: in the full panel of roughly 79,000, 15% have a hit. Activity calls are given as the source filed them. Cut-off read from the data, not from the text of the source: active = growth inhibition above about 70%; inactive = the rest.

Key:
[1] = NCI Yeast Anticancer Drug Screen. Data for the wt2 strain (AID 169);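 note: 0% = growth of vehicle-treated yeast cultures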; details: S. cerevisiae wt2 strain growth inhibition, stronger effect = higher value
Procedure, shortened: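 Read-out: growth inhibition versus vehicle-treated control cultures after compound exposure of the yeast strain.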

[2] = NCI Yeast Anticancer Drug Screen. Data for the mlh1 strain (AID 171);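 note: 0% = growth of vehicle-treated control cultures of the same strain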; details: S. cerevisiae mlh1 strain growth inhibition, stronger effect = higher value
Procedure, shortened: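 Read-out: growth inhibition versus vehicle controls. Strain: engineered yeast with a defined DNA repair or cell cycle defect, compound-treated.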

[3] = NCI Yeast Anticancer Drug Screen. Data for the sgs1 strain (AID 173);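 note: 0% = growth of vehicle-only control cultures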; details: S. cerevisiae sgs1 mutant, stronger effect = higher value
Procedure, shortened: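 Read-out: yeast growth inhibition relative to vehicle controls, following compound exposure of a strain with a defined DNA repair/cell cycle alteration.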

[4] = NCI Yeast Anticancer Drug Screen. Data for the mlh1 rad18 strain (AID 175); details: S. cerevisiae mlh1 rad18 strain growth inhibition, stronger effect = higher value
Procedure, shortened: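 Yeast w/ defined DNA-repair lesions; compound exposure; growth vs vehicle controls → % inhibition.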

[5] = NCI Yeast Anticancer Drug Screen. Data for the rad18 strain (AID 177); details: S. cerevisiae rad18 mutant growth inhibition, stronger effect = higher value
Procedure, shortened: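 Readout: growth inhibition vs vehicle controls. Cells: genetically altered yeast strain, DNA repair defect.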

[6] = NCI Yeast Anticancer Drug Screen. Data for the rad52 strain (AID 147);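 note: 0% = growth of vehicle-treated control cultures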; details: S. cerevisiae rad52 mutant growth inhibition, stronger effect = higher value
Procedure, shortened: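 Read-out: growth inhibition versus vehicle-treated controls. Cells were a DNA repair-deficient yeast strain treated with compounds.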

[7] = NCI Yeast Anticancer Drug Screen. Data for the wt1 strain (AID 149);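 note: 0% = growth of vehicle-treated wt1 cultures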; details: S. cerevisiae wt1 strain (SPY 50644) growth inhibition, stronger effect = higher value
Procedure, shortened: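 Measured: growth of wt1 yeast under compound versus vehicle treatment, reported as inhibition.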

[8] = NCI Yeast Anticancer Drug Screen. Data for the rad50EPP+ strain (AID 151);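 note: 0% = growth of vehicle-treated control cultures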; details: S. cerevisiae rad50 mutant strain, stronger effect = higher value
Procedure, shortened: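 Growth inhibition read against vehicle controls in rad50EPP+ yeast, a strain altered in DNA damage repair, after compound exposure.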

[9] = NCI Yeast Anticancer Drug Screen. Data for the mgt1 strain (AID 153); details: S. cerevisiae mgt1 mutant growth inhibition, stronger effect = higher value
Procedure, shortened: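 mgt1 yeast grown with test compound; read-out is growth inhibition versus vehicle-treated cultures.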

[10] = NCI Yeast Anticancer Drug Screen. Data for the rad50 strain (AID 155);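 note: 0% = growth of vehicle-only cultures of the same strain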; details: S. cerevisiae rad50 strain growth inhibition, stronger effect = higher value
Procedure, shortened: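 Growth of the mutant yeast was measured after compound exposure and referenced to vehicle-treated cultures.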

[11] = NCI Yeast Anticancer Drug Screen. Data for the mec2-1 strain (AID 157); details: S. cerevisiae mec2-1 strain, stronger effect = higher value
Procedure, shortened: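 Yeast mec2-1 mutant treated with compound. Readout: growth inhibition vs vehicle controls.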

[12] = NCI Yeast Anticancer Drug Screen. Data for the rad14 strain (AID 159);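 note: 0% = growth of vehicle-treated control cultures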; details: S. cerevisiae rad14 strain growth inhibition, stronger effect = higher value
Procedure, shortened: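 Here, inhibition of yeast growth was measured after compound exposure, using a strain with a genetic defect in DNA damage repair and vehicle-treated cultures as the reference.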

[13] = NCI Yeast Anticancer Drug Screen. Data for the sgs1 mgt1 strain (AID 161);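 note: 0% = growth of cultures given vehicle only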; details: S. cerevisiae sgs1 mgt1 strain, stronger effect = higher value
Procedure, shortened: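 Mutant yeast exposed to compound; growth scored against vehicle-only wells.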

[14] = NCI Yeast Anticancer Drug Screen. Data for the CLN2oe strain (AID 163);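 note: 0% = growth of vehicle-only control cultures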; details: S. cerevisiae CLN2oe strain, stronger effect = higher value
Procedure, shortened: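 Read-out: yeast growth inhibition, expressed relative to vehicle-only controls. The strain bears an engineered cell-cycle alteration.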

[15] = NCI Yeast Anticancer Drug Screen. Data for the cln2 rad14 strain (AID 165);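 note: 0% = growth equal to vehicle treated cultures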; details: S. cerevisiae cln2 rad14 strain, stronger effect = higher value
Procedure, shortened: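 cln2 rad14 yeast strain; compound exposure; growth inhibition read vs vehicle controls.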

[16] = NCI Yeast Anticancer Drug Screen. Data for the bub3 strain (AID 167); details: S. cerevisiae bub3 mutant strain, stronger effect = higher value
Procedure, shortened: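 Whole-cell yeast assay. The mutant strain was incubated with compounds, and growth inhibition was determined by comparison with vehicle-treated cells.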

[17] = at 5.0 µM (retest, dose inferred, filed as 0.5)
[18] = at 50.0 µM (retest, dose inferred, filed as 5.0)

Measured: growth inhibition

O=C1C(CCSc2ccccc2)C(=O)N(c2ccccc2)C1c1ccccc1 (centres undefined)
inactive: [1]; at 1.2 µM -5% | [1]; at 3.7 µM -4% | [1]; at 11.0 µM 22% | [2]; at 1.2 µM 1% | [2]; at 3.7 µM -14% | [2]; at 11.0 µM 28% | [3]; at 1.2 µM 7% | [3]; at 3.7 µM 15% | [3]; at 11.0 µM 44% | [4]; [17] 44% | [5]; at 1.2 µM -15% | [5]; at 3.7 µM -3% | [5]; at 11.0 µM 24%
active: [1]; at 33.0 µM 95% | [1]; at 100.0 µM 90% | [2]; at 33.0 µM 95% | [2]; at 100.0 µM 90% | [3]; at 33.0 µM 96% | [3]; at 100.0 µM 87% | [4]; [18] 87% | [4]; at 50.0 µM 90.2% | [5]; at 33.0 µM 95% | [5]; at 100.0 µM 89%

CC1(C2CC2)C(C#N)(C#N)C1(C#N)C#N
active: [6]; at 100.0 µM 78% | [10]; [18] 91% | [10]; at 100.0 µM 91% | [11]; at 100.0 µM 84% | [13]; [18] 70% | [16]; [18] 81% | [16]; at 100.0 µM 84% | [2]; at 100.0 µM 84% | [3]; at 100.0 µM 94% | [4]; [18] 89% | [4]; at 50.0 µM 70.9% | [5]; at 100.0 µM 87%
inactive: [6]; at 1.2 µM 2% | [6]; at 3.7 µM 10% | [6]; at 11.0 µM 22% | [6]; at 33.0 µM 45% | [7]; at 1.2 µM -2% | [7]; at 3.7 µM -2% | [7]; at 11.0 µM 5% | [7]; at 33.0 µM 19% | [7]; at 100.0 µM 48% | [8]; at 1.2 µM -1% | [8]; at 3.7 µM 2% | [8]; at 11.0 µM 1% | [8]; at 33.0 µM 9% | [8]; at 100.0 µM 9% | [9]; at 1.2 µM -1% | [9]; at 3.7 µM -2% | [9]; at 11.0 µM 1% | [9]; at 33.0 µM 16% | [9]; at 100.0 µM 63% | [10]; at 1.2 µM -1% | [10]; at 3.7 µM 3% | [10]; [17] -106% | [10]; at 11.0 µM 25% | [10]; at 33.0 µM 66% | [10]; at 50.0 µM 38.1% | [11]; at 1.2 µM 4% | [11]; at 3.7 µM 2% | [11]; [17] -39% | [11]; at 11.0 µM 33% | [11]; at 33.0 µM 36% | [11]; [18] 57% | [11]; at 50.0 µM 41.9% | [12]; at 1.2 µM 4% | [12]; at 3.7 µM 7% | [12]; at 11.0 µM 16% | [12]; at 33.0 µM 29% | [12]; at 100.0 µM 66% | [13]; [17] -48% | [13]; at 50.0 µM 51% | [14]; at 1.2 µM -2% | [14]; at 3.7 µM 8% | [14]; at 11.0 µM 16% | [14]; at 33.0 µM 21% | [14]; at 100.0 µM 53% | [15]; [17] -50% | [15]; [18] 7% | [15]; at 50.0 µM 16.3% | [16]; at 1.2 µM -7% | [16]; at 3.7 µM -2% | [16]; [17] -57% | [16]; at 11.0 µM 19% | [16]; at 33.0 µM 49% | [16]; at 50.0 µM 39.8% | [1]; at 1.2 µM -1% | [1]; at 3.7 µM -2% | [1]; at 11.0 µM -1% | [1]; at 33.0 µM 15% | [1]; at 100.0 µM 69% | [2]; at 1.2 µM 4% | [2]; at 3.7 µM -9% | [2]; at 11.0 µM 9% | [2]; at 33.0 µM 31% | [3]; at 1.2 µM -1% | [3]; at 3.7 µM 6% | [3]; at 11.0 µM 23% | [3]; at 33.0 µM 60% | [4]; [17] -96% | [5]; at 1.2 µM 4% | [5]; at 3.7 µM 9% | [5]; at 11.0 µM 22% | [5]; at 33.0 µM 53%

N#CC1OB(O)c2ccccc21 (centres undefined)
active: [10]; [18] 81%
inactive: [6]; at 1.2 µM -9% | [6]; at 3.7 µM -6% | [6]; at 11.0 µM -5% | [6]; at 33.0 µM -5% | [6]; at 100.0 µM 3% | [7]; at 1.2 µM -5% | [7]; at 3.7 µM -4% | [7]; at 11.0 µM -5% | [7]; at 33.0 µM -4% | [7]; at 100.0 µM 0% | [8]; at 1.2 µM -2% | [8]; at 3.7 µM 4% | [8]; at 11.0 µM 4% | [8]; at 33.0 µM 17% | [8]; at 100.0 µM 26% | [9]; at 1.2 µM -7% | [9]; at 3.7 µM -4% | [9]; at 11.0 µM -2% | [9]; at 33.0 µM 0% | [9]; at 100.0 µM -3% | [10]; at 1.2 µM -13% | [10]; at 3.7 µM -10% | [10]; [17] -126% | [10]; at 11.0 µM 4% | [10]; at 33.0 µM 10% | [10]; at 50.0 µM 58.2% | [10]; at 100.0 µM 11% | [11]; at 1.2 µM 1% | [11]; at 3.7 µM 0% | [11]; [17] -51% | [11]; at 11.0 µM 3% | [11]; at 33.0 µM 1% | [11]; [18] -27% | [11]; at 50.0 µM 27.9% | [11]; at 100.0 µM -7% | [12]; at 1.2 µM -3% | [12]; at 3.7 µM 0% | [12]; at 11.0 µM -2% | [12]; at 33.0 µM -2% | [12]; at 100.0 µM 1% | [13]; [17] -61% | [13]; [18] -2% | [13]; at 50.0 µM 27.1% | [14]; at 1.2 µM 0% | [14]; at 3.7 µM -2% | [14]; at 11.0 µM 1% | [14]; at 33.0 µM -7% | [14]; at 100.0 µM -2% | [15]; [17] -57% | [15]; [18] -42% | [15]; at 50.0 µM 21% | [16]; at 1.2 µM -11% | [16]; at 3.7 µM -10% | [16]; [17] -64% | [16]; at 11.0 µM -6% | [16]; at 33.0 µM -10% | [16]; [18] -36% | [16]; at 50.0 µM 69.7% | [16]; at 100.0 µM -4% | [1]; at 1.2 µM 0% | [1]; at 3.7 µM 0% | [1]; at 11.0 µM -1% | [1]; at 33.0 µM -2% | [1]; at 100.0 µM -2% | [2]; at 1.2 µM 7% | [2]; at 3.7 µM -5% | [2]; at 11.0 µM -6% | [2]; at 33.0 µM -6% | [2]; at 100.0 µM -7% | [3]; at 1.2 µM 1% | [3]; at 3.7 µM 1% | [3]; at 11.0 µM 2% | [3]; at 33.0 µM 1% | [3]; at 100.0 µM 1% | [4]; [17] -115% | [4]; [18] 7% | [4]; at 50.0 µM 60.9% | [5]; at 1.2 µM -4% | [5]; at 3.7 µM -1% | [5]; at 11.0 µM 1% | [5]; at 33.0 µM 2% | [5]; at 100.0 µM 6%
